In the library only some 17% were active in any assay of this set; here they are far more common.
DT40 TDP1 no CPT: qHTS for Inhibitors of human tyrosyl-DNA phosphodiesterase 1 (TDP1): qHTS in cells in absence of CPT; Potency, µM (highest dose often 46.2 µM), without a hit: top-dose activity change, negative = growth inhibition, usual class: inhibitors; 420,000 tested, 15% active; DT40 Tdp1-/- hTDP1 cells, no CPT, ATP luminescence, 48 h; also: % is scaled to controls: 0 for no effect and ±100 for the full control effect; nearly all actives have a fitted effect of over 55% in size
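Camptothecin absent (DMSO only). Human TDP1-complemented DT40 knockout cells, 400 cells/well, 37 °C for minimum 48 hr; ATP measured via CellTiter-Glo, 30 min dark incubation, luminescence.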
ClpP mod: qHTS Assay for Activators of ClpP | ATP-dependent Clp protease proteolytic subunit (Bacillus subtilis (strain 168)), P80244 | purified B. subtilis ClpP, FRET peptide cleavage, 20 min | Potency, µM (doses to about 57.5 µM), without a hit: top-dose activity change, negative = active | 340,000 tested, 1.9% active; active = well fitted falling curve with a large enough effect; inconclusive = small, poorly fitted or top-dose-only effect; inactive = no such curve, though single readings can be large or run the other way; also: the source files actives as falling curves though it sought activators and does not explain the sign; nearly all actives have a fitted effect of over 65% in size
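ClpP 10 microg/mL final, pH 8 Tris/KCl buffer with BSA, glycerol, Tween-20; compound pinned in; FRET-FV substrate; RT 20 min; Ex320/Em430; ΔFRET vs ADEP 5.8 microM, DMSO, no enzyme.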
TDP1 block: TDP1 (human) enzyme inhibition; 350,000 tested, 0.28% active; recombinant TDP1, AlphaScreen DNA substrate cleavage; Q9NUW8; AID 485290; Potency, µM (series often up to 130 µM), inactives show at the top dose activity change, negative = inhibition, usual class: inhibitors; also: % is scaled to controls: 0 for no effect and ±100 for the full control effect; nearly all actives have a fitted effect of over 40% in size
Target sequence (Q9NUW8 whole entry, looked up): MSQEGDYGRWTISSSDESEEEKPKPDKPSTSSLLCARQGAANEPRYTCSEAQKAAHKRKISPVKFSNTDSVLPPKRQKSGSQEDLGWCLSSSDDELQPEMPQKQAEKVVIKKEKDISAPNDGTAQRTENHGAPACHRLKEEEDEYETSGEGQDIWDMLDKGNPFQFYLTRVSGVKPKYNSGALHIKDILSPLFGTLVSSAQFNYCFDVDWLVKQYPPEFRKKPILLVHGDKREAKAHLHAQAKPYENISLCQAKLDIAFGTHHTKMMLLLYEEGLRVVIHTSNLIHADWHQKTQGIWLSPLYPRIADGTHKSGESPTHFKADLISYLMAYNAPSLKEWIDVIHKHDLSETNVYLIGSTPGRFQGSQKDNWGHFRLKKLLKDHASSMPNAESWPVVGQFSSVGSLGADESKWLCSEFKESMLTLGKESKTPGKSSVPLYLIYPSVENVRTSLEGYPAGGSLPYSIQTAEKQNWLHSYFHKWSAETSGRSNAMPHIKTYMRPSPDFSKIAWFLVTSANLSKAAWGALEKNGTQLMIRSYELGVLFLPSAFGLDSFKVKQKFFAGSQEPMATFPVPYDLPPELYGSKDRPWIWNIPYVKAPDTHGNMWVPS
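Enzyme-compound mixtures sat 15 min at room temperature, followed by a 5 min reaction with 15 nM final substrate and 10 min with AlphaScreen beads. Recombinant human Tdp1 was used at 1 nM final.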
DT40 TDP1 CPT: DT40-hTDP1 cell growth loss with CPT; chicken DT40 Tdp1-/-;hTDP1 cells + 20 nM CPT, ATP luminescence, 48 h; Potency, µM (doses to about 46.2 µM), for inactives: at the highest dose activity change, negative = growth inhibition, most hits filed as inhibitors; 420,000 tested, 12% active; AID 686979; also: % is scaled to controls: 0 for no effect and ±100 for the full control effect; nearly all actives have a fitted effect of over 55% in size
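Cell growth measured by CellTiter-Glo luminescence after a minimum 48 h, 37 C compound exposure with 20 nM CPT in Tdp1-knockout DT40 cells stably expressing hTDP1, seeded 400/well; qHTS titration format.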
An asterisk follows results filed as active; ? = inconclusive; . = not tested or not shown; [ ] = remark or other dose. Unless noted, calls follow the shape of the dose curve; as a rule, active = well fitted curve in the direction sought with a large enough effect; inconclusive = small, poorly fitted or top-dose-only effect, or another doubt; inactive = no such curve, though single readings can be large; an effect the other way counts as inactive or inconclusive. Potency is read from the fitted curve at half-maximal effect.

SMILES	DT40 TDP1 no CPT	ClpP mod	TDP1 block	DT40 TDP1 CPT
CC(C)=CCC/C(C)=C/CNC(=O)CC1C[C@H](C(=O)N(C(C)C)C(C)C)[C@@]2(C)c3[nH]c4ccccc4c3CCN2C1=O (stereo not given in full)	23µM*	1%	0%	16µM*
COc1ccc(-c2cc(C(F)(F)F)n3nc(C(=O)NCc4ccco4)cc3n2)cc1	-26%	16µM*	-6%	-7%
CCCn1c(CN2CCN(C(=O)c3ccco3)CC2)nc2cc(S(=O)(=O)N(C)C)ccc21	?	?	10%[0.505 µM]	-26%
c1ccc(CNc2c(-c3cccc(SC4CCCCC4)c3)nc3ccccn23)cc1	?	4%	0%	?
COc1ccc(C2CC(c3cc(Br)ccc3F)n3nnnc3N2)cc1 (stereo not given)	?	-1%	9%	?
CCOc1ccc(-c2cc3nc(C4CCN(C(=O)OC(C)(C)C)CC4)c(C(=O)Nc4cccc(C(F)(F)F)c4)cn3n2)cc1	?	-8%	4%	16µM*
CC1(C)CC(=O)C2=C(C1)OC1=C(C(=O)CC(C)(C)C1)C2c1ccc(O)cc1O	4µM*	17%	-8%	2µM*
Cc1ccc(NC(=O)Cn2c(=O)n(CCC(=O)N3CCc4ccccc4C3)c(=O)c3ccccc32)c(C)c1	23µM*	-2%	-3%	21µM*
O=c1[nH]c(CSc2nc3ccccc3o2)nc2c1cnn2-c1ccccc1	-20%	-3%	2%	?
Nc1ccn(C2OC(COC(=O)C34CC5CC(CC(C5)C3)C4)C(O)C2O)c(=O)n1 (stereo not given)	0.37µM*	-2%	.	0.052µM*
Cc1ccsc1/C=C/c1n[nH]c(=O)c(C#N)c1C	3%	.	8%	10%
O=C(Cn1cc2c(n1)CCCC2)NC1CCCCCC1	-11%	1%	4%	-15%
COc1ccc(C(=O)CSc2nc(C)cc(C)c2C(=O)Nc2ccccc2C)cc1	15µM*	3%	1%	?
CCCCNC(=S)N/N=C1\C(=O)c2cccc3cccc1c23	26µM*	1%	7%	?
C=C/C(=C\C)C[C@@H](CC(=O)N[C@@H](CCC(=O)O)CC(=O)O)NC(=O)[C@@H]1CNCC[C@H]1NC(=O)C[C@@H](NC(=O)C[C@H](Cc1ccccc1)NC(=O)[C@@H]1CCCC[C@H]1N)C(C)C	.	.	-2%	.
Cc1ccc(NC(=O)C2CCN(S(=O)(=O)c3ccc4c(c3)CCCN4C(=O)C3CCC3)CC2)cc1	?	-3%	-1%	16µM*
COc1ccc(OC)c(-c2cc(C(=O)Nc3c(C)nn(Cc4ccc(C)cc4)c3C)no2)c1	18µM*	-9%	5%	21µM*
CC(=O)NCCNc1nc(-c2ccccc2C)nc2ccccc12	-24%	.	.	-26%
N#Cc1nc(-c2ccc(F)cc2)oc1NCc1cccc2c1OCO2	-27%	4%	0%	-28%
CCOC(=O)c1c(C)nc(C)c(C(=O)OCC)c1-c1ccccc1	2%	-2%	1%	-6%
Cc1ccc(CN2CCCC2(C)C(=O)NC(C)C)cc1 (stereo not given)	?	-1%	.	?
Cc1nccn1CCCNC(=O)CC1C(=O)NCCN1Cc1ccc(F)cc1Cl (stereo not given)	0%	?	0%	1%
COC(=O)C(NC(=O)CC(C)C)(Nc1nc2c(s1)CCCC2)C(F)(F)F (stereo not given)	12µM*	-1%	-1%	16µM*
O=C(Nc1cccc(C(F)(F)F)c1)c1cccnc1N1CCN(CCO)CC1	-19%	-1%	2%	10%
CC1(C)CC(=O)C=C(c2ccc(COC(=O)Cc3ccccc3)cc2)C1=O	-16%	0%	.	-13%
SMILES	DT40 TDP1 no CPT	ClpP mod	TDP1 block	DT40 TDP1 CPT
O=C(CSc1ccc(-c2ccccn2)nn1)N1CCCC1	?	1%	-3%	?
CC1(C(=O)NS(=O)(=O)c2ccc3c(c2)CCO3)CCN1C(=O)CCC1CCCC1 (stereo not given)	3%	1%	.	-9%
O=C(N/N=C/c1ccc(O)cc1)Nc1cccc2nsnc12	21µM*	.	0%	-12%
Oc1[nH]c2ccccc2c1N=Nc1nc2ccccc2s1	?	-2%	12%	?
Cc1cccc(N2C(=O)C(Cl)=C(Nc3c(C)n(C)n(-c4ccccc4)c3=O)C2=O)c1C	?	-1%	1%	?
CN1CCN(c2nnc(-c3ccc(F)cc3)c3ccccc23)CC1	1%	.	13%	-1%
CCCN1C(=O)C(Cc2nc3ccccc3c(=O)n2CC)c2cc(Br)ccc21 (stereo not given)	1.2µM*	-2%	9%	1.2µM*
CCCCCCSc1nc2c(c(=O)[nH]c(=O)n2C)n1C	21µM*	1%	2%	?
O=C(NC(Cc1ccccc1)C(=O)N1CCCCC1)c1ccccc1 (stereo not given)	-4%	0%	.	1%
Cc1nn(Cc2ccccc2)c2c1C(c1ccc(Cl)cc1)C(C#N)=C(N)O2 (stereo not given)	21µM*	-4%	8%	18µM*
CCCSc1nc2sc3c(c2c(=O)n1-c1ccc(C)cc1)CCCC3	9.2µM*	-3%	0%[12.3 µM]	?
COc1ccc(CC(=O)NCc2ccc3c(c2)OCO3)cc1	-40%	-1%	3%	-11%
O=C(CSc1nnc(NCc2ccccc2)s1)NC1CCS(=O)(=O)C1 (stereo not given)	14%	1%	.	9%
O=C1NC[C@H](Cc2ccc(O)cc2)N(C[C@@H]2CCCN2C[C@H](Cc2ccccc2)N2C[C@H](Cc3ccccc3)N(CC3CCCCCC3)C(=O)C2=O)C1=O	?	1%	.	?
COc1ccc(-c2cn3nc(N4CCC(C(=O)NCc5ccccc5F)CC4)sc3n2)cc1	?	-1%	-6%	?
CC(C)=CCC/C(C)=C/CO/N=C1/C[C@@H](O)[C@@H](O)[C@@H]2[C@@H]3C(=O)N(Cc4ccccc4)C(=O)[C@H]3CC[C@H]12	.	.	8%[21 µM]	.
Cn1cccc1Cc1nnc(SCC(=O)NCc2ccccc2)n1-c1ccc(F)cc1	?	10%	9%	16µM*
COC(=O)c1ccccc1C(=O)NCC1Cc2cc(-c3nc(C)cnc3C)ccc2O1 (stereo not given)	-9%	.	.	11%[9.04 µM]
CCOC(=O)CCC(NC(=O)c1cncc(O)c1)C(=O)OCC (stereo not given)	1%	28µM*	2%	-8%
CSc1ncccc1C(=O)Nc1cccc(S(=O)(=O)N(C)c2ccccc2)c1	?	-2%	0%[56.1 µM]	18µM*
COc1ccc2[nH]c(=O)c(CN(C(=O)c3cccc(Cl)c3)c3cccc(C)c3)cc2c1	18µM*	?	7%	16µM*
CC(=O)c1ccc(Nc2nc(C(N)C3CCCCC3)cs2)cc1 (stereo not given)	12µM*	-8%	.	13µM*
CCCn1c2ccccc2c2nnc(SC(CC)C(=O)Nc3sc4c(c3C#N)CCCC4)nc21 (stereo not given)	?	-1%	2%	?
COc1cc(NS(=O)(=O)c2ccc(-n3cccn3)cc2)cc(OC)c1	12µM*	-3%	.	13µM*
COCc1nc2ccccc2n1CCCOc1ccccc1	26µM*	1%	2%	23µM*
COc1ccc(NC(=O)C(=O)c2cc(C)n(-c3ccc(C)cc3)c2C)cc1Cl	8.2µM*	-4%	9%	?
